An excerpt weighted towards active compounds, which were near 19% of everything screened.
HT1080-NT tox = kills 2HG-producing HT-1080-NT fibrosarcoma cells. HT-1080-NT fibrosarcoma viability, CellTiter-Glo ATP luminescence, 48 h. Potency, µM (highest dose often 46.1 µM), for inactives: at the top dose activity, negative = less viability, actives largely listed as cytotoxic. hit rate 1.6% among 360,000;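 note: NT is the 2HG producing partner of a matched IDH1 knockdown line; potency is the fitted concentration of half-maximal effect; 0% = DMSO-treated cells and -100% = media-only wells without cells; nearly all actives have a fitted effect of over 55% in size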
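750 cells/well, RPMI + 5% FBS; 2 h settle, compound pin-transfer, 48 h at 37 degrees C. CellTiter-Glo 10 min RT, luminescence. Normalized to DMSO and media-only wells.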
DT40 TDP1 CPT = growth inhibition of DT40 Tdp1-/-;hTDP1 cells with camptothecin (screen for TDP1 inhibitors); AID 686979; chicken DT40 Tdp1-/-;hTDP1 cells + 20 nM CPT, ATP luminescence, 48 h; hit rate 12% among 420,000; Potency, µM (top dose mostly 46.2 µM), for the others: top-dose activity change, negative = growth inhibition, hits mostly inhibitors; note: potency is the fitted concentration of half-maximal effect; nearly all actives have a fitted effect of over 55% in size
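Chicken DT40 Tdp1-/- cells stably complemented with human TDP1 were seeded at 400 cells/well in medium containing 20 nM camptothecin, exposed to pin-transferred compounds, and grown at 37 °C for at least 48 hr. Viability was read as ATP luminescence.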
HT1080 IDH1KD tx = kills HT-1080 cells with IDH1 knockdown | AID 686971 | Potency, µM (doses to about 46.1 µM), for the others: at the highest dose activity, negative = toxicity, actives largely listed as cytotoxic | hit rate 2% among 360,000 | HT-1080 IDH1 knockdown viability, ATP luminescence, 48 h;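 note: potency is the fitted concentration of half-maximal effect; 0% = DMSO wells and -100% = cell-free medium wells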
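% activity derives from luminescence (CellTiter-Glo), normalised to DMSO and no-cell wells. HT-1080-IDH1KD cells, 750/well, had 48 h compound exposure at 37 °C.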
IL-1B inflam inh = inhibitors of inflammasome signaling (IL-1 beta secretion); activity change, % at 57.5 µM; AID 743279; THP-1 LPS/ATP IL-1B secretion, AlphaLISA, 16 h; hits give low values; hit rate 4.7% among 360,000; in the data active = activity change below about -50%; inconclusive = mostly about -30% to -49%
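THP-1 cells pretreated 1 hr with compounds (up to 57.5 uM final), then stimulated with LPS (250 ng/mL final) plus ATP (1.25 mM final); secreted IL-1B measured by AlphaLISA after 16 hr, decreased signal indicating inhibition.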
TDP1 cell noCPT = qHTS for Inhibitors of human tyrosyl-DNA phosphodiesterase 1 (TDP1): qHTS in cells in absence of CPT; Potency, µM (doses to about 46.2 µM), without a hit: at the top dose activity change, negative = growth inhibition, actives largely listed as inhibitors; DT40 Tdp1-/- hTDP1 cells, no CPT, ATP luminescence, 48 h; hit rate 15% among 420,000; note: potency is the fitted concentration of half-maximal effect; nearly all actives have a fitted effect of over 55% in size
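No-CPT arm: Tdp1-/-;hTDP1 DT40 cells (400/well) plus compounds, incubated ≥48 hr at 37 °C. Readout CellTiter-Glo luminescence.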
Starred values were filed as active, the others as inactive; ? = inconclusive; / = not tested or not shown; [ ] = another dose, or the depositor's remark. Unless noted, calls come from the whole dose curve; as a rule, active = well fitted curve in the direction sought with a large enough effect; inconclusive = small, poorly fitted or top-dose-only effect, or another doubt; inactive = no such curve, though single readings can be large; an effect the other way counts as inactive or inconclusive. Unless noted, % is set by controls: 0 for no effect and ±100 for the full control effect.

SMILES	HT1080-NT tox	DT40 TDP1 CPT	HT1080 IDH1KD tx	IL-1B inflam inh	TDP1 cell noCPT
O=C(NCc1ccc(N2CCCC2=O)cc1)C1CCC(=O)N(Cc2ccccc2F)C1 (configuration not stated)	8%	2%	20%	-2	0%
O=c1cc(CN2CCN(Cc3ccccc3)CC2)c2ccc(O)cc2o1	-2%	1%	-11%	31	?
O=C(CCc1nnc(CCCc2ccccc2)o1)NCCN1CCOC1=O	8%	4%	1%	-3	-18%
CCCCC(CC)CCC(CC(C)C)OS(=O)(=O)O (configuration not stated)	/	8%	/	/	1%
CC1c2cc3c(cc2CCN1C(=O)c1ccc(Cl)cc1)OCCCO3 (configuration not stated)	?	16µM*	?	-59*	13µM*
CN1CCN(C(=O)CCN2C(=O)S/C(=C/c3ccc(Cl)cc3)C2=O)CC1	21%	13µM*	10%	0	13µM*
C=CCOc1ccccc1CN1CCC(Cc2ccccc2)CC1	-28%	?	?	-86*	?
Cc1ccc(OCc2cc(C(=O)N(C)Cc3cc(C4CC4)n[nH]3)no2)cc1C	-16%	?	8%	3	23µM*
Cc1ccc(C(=O)NC(=S)NNC(=O)c2ccccc2O)cc1	?	?	?	67	?
CCCCOC(=O)CSC1=C(C#N)C(c2cccnc2)C(C(=O)OCC)=C(c2ccccc2)N1 (configuration not stated)	-3%	?	-5%	-27	?
COc1ccc(C2=NOC(C(=O)NCCCn3ccnc3)C2)cc1 (configuration not stated)	1%	-5%	0%	4	-20%
CCc1ccccc1N(C)C(=O)c1cc2c(s1)-c1c(C)cccc1OC2	/	23µM*	/	/	23µM*
CCN(C(=O)CSc1nnnn1-c1ccccc1)c1c(N)n(Cc2ccccc2)c(=O)[nH]c1=O	0%	-23%	2%	16	-21%
CN1CCN(c2ncnc3c2ncn3[C@H]2CN(Cc3ccncc3)C[C@@H](CO)O2)CC1	17%	-14%	9%	-28	-25%
COc1ccc(Cl)cc1Nc1nc(-c2sc(NC(=O)C(C)(C)C)nc2C)cs1	-6%	5.2µM*	-10%	-4	3.7µM*
O=C(Nc1cccc(Cl)c1)Nc1nc(-c2ccc(Cl)cc2)cs1	-15%	12µM*	-18%	-2	16µM*
CCN(CC)c1ccc2c(Cl)c(Br)c(=O)oc2c1	18µM*	18µM*	21µM*	-100*	23µM*
CCCc1nc(SCC(=O)N2CCN(c3ccccc3)CC2)c2c(=O)n(C)c(=O)n(C)c2n1	-12%	6.5µM*	4%	16	7.3µM*
Cc1ccccc1-c1cc(C(=O)NCc2cccs2)nn1CC1CC(c2cccc([N+](=O)[O-])c2)=NO1 (configuration not stated)	-1%	?	-9%	-21	16µM*
CCOc1cc2c(cc1OCC)CN(CC(=O)Nc1ccccc1C(=O)NC1CC1)CC2	5%[9.24 µM]	?	5%	-26	-14%
CN(C)C(CNC(=O)C1CCN(S(=O)(=O)c2cccc(Cl)c2Cl)CC1)c1ccccc1 (configuration not stated)	-28%	-23%	?	?	?
O=C(Nc1ccc(Br)cn1)c1ccc2ccccc2c1	-7%	?	-15%	22	15µM*
O=C1c2ccccc2N2C(=O)c3ccccc3C2N1Cc1ccco1 (configuration not stated)	-23%	23µM*	0%	?	18µM*
COc1ccc(Cl)cc1NC(=O)C1CCN(S(=O)(=O)c2ccc(F)cc2)CC1	/	?	/	/	18µM*
Cc1cc(C(=O)NCC2CCC3(CCN(Cc4ccc(-c5ccccc5)cc4)CC3)O2)n(C)n1 (configuration not stated)	/	?	/	/	4.6µM*
SMILES	HT1080-NT tox	DT40 TDP1 CPT	HT1080 IDH1KD tx	IL-1B inflam inh	TDP1 cell noCPT
CCN(Cc1ccncc1)C(=O)c1ccccc1NS(=O)(=O)c1ccc(F)cc1	0%	11%	0%	26	-9%
CCOC(=O)C(C(=O)OCC)c1cc(Br)c2noc3c2c1C(=O)c1ccccc1-3	9.2µM*	3.7µM*	12µM*	-89*	2.6µM*
C/C(=N\Nc1nc(C)cc(-c2ccccc2)n1)c1ccc(C)o1	0%	?	-10%	-2	4.6µM*
O=C(NN1C(=O)/C(=C/c2ccc(O)c(O)c2)SC1=S)c1ccccc1	-17%	?	?	31	12µM*
CN(c1ccc(C(=O)N2CCCCC2)cc1)S(=O)(=O)c1cccs1	-8%	?	-13%	0	?
CCOC(=O)c1c(NC(=O)CC2Sc3ccc(C(F)(F)F)cc3NC2=O)sc(C)c1C (configuration not stated)	8%	?	24%	4	?
Cc1nc(C(F)(F)F)ccc1C(=O)N1CCC1(C)C(=O)NS(=O)(=O)c1ccc2c(c1)CCO2 (configuration not stated)	14%	8%	13%	2	7%
O=C(c1ccc(OC2CCN(C/C=C/c3ccccc3)CC2)cc1)N1CCCCC1	-21%	?	-6%	?	?
CCOC(=O)[C@H]1[C@H]2COc3ccc(Br)cc3[C@@H]2N2C(=O)c3cc(Br)ccc3NC(=O)[C@@]12C	-9%	?	-17%	-14	18µM*
O=Nc1c(O)n(Cc2ccc(Cl)c(Cl)c2)c2ccccc12	-25%	?	?	-59*	?
Cc1ccccc1Sc1ncnc2onc(C)c12	-4%	23µM*	-4%[9.24 µM]	-52*	23µM*
CN(Cc1nccs1)C(=O)c1ccc2nc(Cc3ccccc3F)oc2c1	2%	?	1%	-9	?
COc1cc(CNc2ccc3[nH]c(=O)[nH]c3c2)ccc1OCc1ccc(C)cc1	-16%	?	?	?	?
O=C(O)CC(NC(=O)Cc1ccc([N+](=O)[O-])cc1)c1ccc2c(c1)OCO2 (configuration not stated)	-4%	5%	?	5	-2%
CC1CCN(CCCOc2ccc(Cl)cc2Br)CC1	?	?	23µM*	6	?
CCOC(=O)C1CCN(C(=O)c2cc3ccc4ccc(C)[nH]c4c3n2)CC1	/	18µM*	/	/	21µM*
CCOC(=O)Cc1csc(SCC(=O)Nc2cc(Cl)ccc2Oc2ccccc2)n1	1%	?	-2%	40	?
O=C(CN1C(=O)c2ccccc2S1(=O)=O)NCc1c(F)cccc1F	16%	5%	10%	7	-3%
CCNc1nc(NC(C)C)nc(Oc2ccc(=O)n(C)n2)n1	9%	6%	18%	-6	13%
CCOC(=O)C1(CCOc2ccccc2)CCN(CC=C(C)C)CC1	0%	?	-2%	-9	?
O=C(COc1ccc2c(c1)OCO2)Nc1nccs1	?	-4%	?	-14	-25%
